Assay [1] in a line: MultiTox-Fluor Cytotoxicity Assay - LYMP1-002 - Live Cells (AID 955).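 Further: cells exposed to compound for 16 hours; on the % scale 0 is the no-effect control and ±100 the full control effect.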 The procedure, abridged: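 LYMP1-002 lymphoblastoid cells; 2500 cells/well; 16 hr compound exposure, 37 C; MultiTox-Fluor reagent 60 min RT; live-cell fluorescence Ex/Em=405/510; qHTS concentration-response, Hill-equation AC50; tetraoctylammonium bromide positive control.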
A short description of assay [2]: Cell Viability - LYMP2-007 (AID 979).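 Further: cells exposed to compound for 24 h before reading; 0% = DMSO only and the negative end = 92 µM tetraoctylammonium bromide; nearly all actives have a fitted effect of over 60% in size.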 An outline of the steps:
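qHTS cytotoxicity: 2500 cells/well, 5 hr 37 C settle, compound 24 hr 37 C, CellTiter-Glo 30 min RT, luminescence. Decrease in ATP = toxicity. AC50 by standard Hill equation; tetraoctylammonium bromide positive control.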

The nature of assay [3]: Cell Viability - LYMP2-018 (AID 985).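 Further: plate controls were DMSO only for no effect and tetraoctylammonium bromide at 92 µM for full effect; nearly all actives have a fitted effect of over 50% in size.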 The procedure, abridged: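 2500 cells/well; 5 hr 37 C; cmpd 24 hr 37 C, complete medium; CellTiter-Glo 30 min RT; luminescence. Tetraoctylammonium bromide positive control. AC50 via Hill fit.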
A short description of assay [4]: Cell Viability - LYMP1-002 - Assay at 24 hr (AID 993). Further: on the % scale 0 is the no-effect control and ±100 the full control effect. The procedure, abridged:
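CellTiter-Glo luminescence (intracellular ATP) after 24 h compound exposure, 37 C, in LYMP1-002 human lymphoblastoid cells; decreased ATP taken as cytotoxicity. AC50 from standard Hill fit of concentration-response curves.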

Assay [5] addresses Peroxisome proliferator-activated receptor gamma (Homo sapiens) (UniProt P37231). Briefly: qHTS assay for small molecule agonists of peroxisome proliferator-activated receptor gamma signaling (AID 588536; active means well fitted curve in the direction sought with a large enough effect in the signal ratio, with a control signal flat, not every such curve was filed as active; the % refers to the signal ratio;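 further: 0% = DMSO basal wells and 100% = rosiglitazone at 2 µM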). An outline of the steps: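 Cells were plated and held 6–6.5 h at 37 C, then compounds were added as a titration series. After a further 16 h, CCF4 dye was loaded for 2 h at room temperature and emission at 460/530 nm recorded.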

Assay [6] is described as follows: qHTS assay for small molecule agonists of the antioxidant response element (ARE) signaling pathway (AID 651741; active means well fitted activation curve with a large enough effect in the signal ratio; the % refers to the signal ratio; further: potency means the concentration at half of the fitted maximal effect; on activation: % of control where 0% means no effect). An outline of the steps:
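HepG2 ARE-bla reporter cells, 2,000/well; 5 h settle at 37 C/5% CO2; compound pin transfer (23 nL, DMSO); 16 h at 37 C; LiveBLAzer B/G FRET substrate, 2 h RT; fluorescence intensity read.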

Assay [7] is described as follows: qHTS assay for environmental chemicals that activate the Aryl hydrocarbon Receptor (AhR) signaling pathway (AID 651777). Further: % of control where 0% means no effect; nearly all actives have a fitted effect of over 15% in size. Particulars: 1A2-DRE human hepatoma cells, luciferase, 24 h; activation: active compounds read high. The procedure, abridged:
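1A2-DRE human hepatoma reporter line; 1,200 cells/well; cmpd or DMSO 24 h, 37 C/5% CO2; One-Glo 30 min RT; luciferase lum.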
(In general: Quantitative high-throughput screening tests each substance at several concentrations.)

Assay [8] is described as follows: Cell Viability - Mesenchymal (AID 546).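 Further: cells exposed to compound for 40 hours before reading; 0% = DMSO only and -100% = 100 µM tamoxifen.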 An outline of the steps:
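Human renal mesenchymal cells (glomerulus-derived), 1000 cells/well, 5 hr 37 °C pre-incubation; compound 40 hr, 37 °C; CellTiter-Glo, 20 min RT; luminescence; AC50 via Hill equation.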

Assay [9] is described as follows: Cellular Toxicity (caspase-3) Mesangial (AID 660).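 Further: combined caspase 3 and 7 activity read by Caspase-Glo luminescence; cells exposed to compound for 16 h before the caspase read.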 The procedure, abridged: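 Luminescent Caspase-Glo 3/7 readout (aminoluciferin substrate cleavage, 20 min RT) after 16 h compound exposure at 37 °C of normal human mesangial cells. Signal increase normalized between DMSO basal and 100 uM tamoxifen; Hill-equation AC50.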
Assay [10] in a line: MultiTox-Fluor Cytotoxicity Assay - LYMP1-001 - Live Cells (AID 947).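 Further: 0% = DMSO only and full inhibition = tetraoctylammonium bromide control.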
The nature of assay [11]: Cell Viability - LYMP2-010 (AID 981).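 Further: cells exposed to compound for 24 hours at 37 °C; on the % scale 0 is the no-effect control and ±100 the full control effect; nearly all actives have a fitted effect of over 55% in size.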 An outline of the steps: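 qHTS cytotoxicity, 1536-well: 2500 cells/well, 5 hr settle, 24 hr compound at 37 C, CellTiter-Glo 30 min RT, luminescence read. Decrease in ATP = toxicity; AC50 via standard Hill equation. Positive control tetraoctylammonium bromide.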
Assay [12] in a line: qHTS assay for small molecule activators of the p53 signaling pathway (AID 651743; active means well fitted activation curve with a large enough effect in the signal ratio, not every such curve was filed as active; the % refers to the signal ratio; further: % of control where 0% means no effect). Conditions: HCT-116 p53RE-bla, beta-lactamase FRET ratio, 16 h; activation: active compounds read high. The procedure, abridged:
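Reporter: beta-lactamase driven by p53 response elements, stably integrated in HCT-116 cells. Cells seeded at 4,000/well, 5 h preincubation, compound (DMSO) 16 h at 37 C; B/G FRET substrate 2 h RT; fluorescence intensity read.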

Assay [13] is described as follows: Cell Viability - SK-N-SH (AID 435; calls by dose curve;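 further: potency means the concentration at half of the fitted maximal effect; compound exposure lasted 40 h at 37 °C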). Conditions: SK-N-SH neuroblastoma cell viability qHTS. The procedure, abridged: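 SK-N-SH human neuroblastoma cells (1500/well) were exposed to compounds in complete medium for 40 h at 37 °C, and intracellular ATP was then measured by CellTiter-Glo luminescence. AC50 was taken from Hill fits, normalized to DMSO and 100 uM tamoxifen.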

For assay [14], the target named is Estrogen receptor (Homo sapiens) (UniProt P03372). Briefly: qHTS assay for small molecule agonists of estrogen receptor alpha signaling (AID 588514; calls by dose curve;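 further: 0% = vehicle only and 100% = reference agonist; nearly all actives have a fitted effect of over 70% in size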). The procedure, abridged:
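Read-out: CCF4 fluorescence from a beta-lactamase reporter in ER-alpha-UAS-bla HEK 293 cells after 18 hrs of compound exposure at 37 C. Normalized to 20 nM 17-beta-estradiol (100%) and DMSO (0%).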

Assay [15] has as its target Peroxisome proliferator-activated receptor gamma (Homo sapiens) (UniProt P37231). Briefly: qHTS assay for small molecule antagonists of peroxisome proliferator-activated receptor gamma signaling (AID 588537; active means well fitted inhibition curve with a large enough effect in the signal ratio, with a control signal flat, not every such curve was filed as active; the % refers to the signal ratio;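 further: reporter cells co-stimulated with 50 nM rosiglitazone agonist during compound treatment; % of control where 0% means no effect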). The procedure, abridged: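 Read-out: CCF4 fluorescence (ex 405, em 460/530 nm) after 2 h at RT. Cells were HEK293 carrying a UAS-bla reporter and treated 16 h at 37 C with compound plus rosiglitazone (50 nM final). Normalized to rosiglitazone and DMSO.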

Assay [16] has as its target Retinoic acid receptor RXR-alpha (Homo sapiens) (UniProt P19793). In words: qHTS assay for small molecule agonists of retinoid X receptor alpha signaling (AID 588544; calls by dose curve;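 further: 0% = DMSO basal wells and 100% = reference agonist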).
Assay [17] in a line: qHTS assay for small molecule disruptors of the mitochondrial membrane potential - 1 hr assay (AID 651754; calls by dose curve; further: on the % scale 0 is the no-effect control and ±100 the full control effect; nearly all actives have a fitted effect of over 35% in size). An outline of the steps: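 Read-out: dye fluorescence at 490 nm ex/535 nm em (monomers) and 540 nm ex/590 nm em (aggregates) in HepG2 cells. Compound exposure 1 hr at 37C, followed by 30 min dye loading.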
Assay [18] can be described thus: Cell Viability - LYMP2-013 (AID 970).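 Further: 0% = DMSO only and full inhibition = tetraoctylammonium bromide control; nearly all actives have a fitted effect of over 55% in size.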 An outline of the steps:
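CellTiter-Glo luminescence (cellular ATP) read after 30 min at RT. Cells: human lymphoblastoid line, 2500/well, 24 hr compound exposure at 37 C. Tetraoctylammonium bromide positive control; AC50 via standard Hill fit of qHTS titrations.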

For assay [19], the target named is Nuclear receptor ROR-gamma (Homo sapiens) (UniProt P51449). Briefly: qHTS assay for small molecule antagonists of the retinoid-related orphan receptor gamma (ROR-gamma) signaling pathway (AID 651802).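 Further: CHO cells with doxycycline-induced ROR-gamma expression; luciferase reporter luminescence driven by ROR response element; on the % scale 0 is the no-effect control and ±100 the full control effect; nearly all actives have a fitted effect of over 60% in size.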 An outline of the steps:
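Luciferase read-out: ONE-Glo luminescence after 30 min at room temperature, following 16hr doxycycline induction at 37C, 5% CO2 of CHO cells with TET-inducible ROR and RORE-LUC reporter; decreased luminescence = reduced reporter activity.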

Assay [20] is described as follows: Cellular Toxicity (caspase-3) N2a (AID 665).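 Further: compound exposure lasted 16 h at 37 °C before readout.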 Conditions: N2a cells, luminescence, normalized: DMSO 0%, 10 µM staurosporine 100%; at 92.2 µM (top of the series). An outline of the steps: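 Luminescent Caspase-Glo 3/7 readout in N2a mouse neuroblastoma cells after 16 h compound exposure at 37 °C. Signal scaled to DMSO (basal) and 10 uM staurosporine (100%). Concentration-response fitted with Hill equation for AC50.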

Values joined by “and” are separate entries in the source; they are usually repeats but may differ in a detail not shown here. Equal entries are not always repeated. Unmarked numbers belong to inactive results. Results filed as inconclusive are left out. Active and inactive are the calls of the source. Unless noted, the call rests on the fitted dose curve; in most records, active means well fitted curve in the direction sought with a large enough effect; inconclusive means small, poorly fitted or top-dose-only effect, or another doubt; inactive means no such curve, though single readings can be large; an effect the other way counts as inactive or inconclusive.

Retinoic acid receptor RXR-alpha (Homo sapiens), sequence (P19793 whole entry, looked up): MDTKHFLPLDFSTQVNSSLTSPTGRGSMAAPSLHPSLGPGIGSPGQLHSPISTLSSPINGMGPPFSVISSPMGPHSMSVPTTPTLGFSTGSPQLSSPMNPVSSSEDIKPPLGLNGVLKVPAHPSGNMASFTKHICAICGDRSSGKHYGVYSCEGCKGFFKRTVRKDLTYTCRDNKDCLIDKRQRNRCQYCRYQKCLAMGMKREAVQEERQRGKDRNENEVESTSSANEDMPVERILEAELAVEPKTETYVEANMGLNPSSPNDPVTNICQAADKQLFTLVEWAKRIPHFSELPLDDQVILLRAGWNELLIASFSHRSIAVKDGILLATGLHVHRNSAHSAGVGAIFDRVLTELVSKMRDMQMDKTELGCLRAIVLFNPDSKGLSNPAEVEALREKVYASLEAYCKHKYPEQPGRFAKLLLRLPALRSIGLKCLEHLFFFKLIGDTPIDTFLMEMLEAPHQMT
Estrogen receptor (Homo sapiens), sequence (P03372 whole entry, looked up): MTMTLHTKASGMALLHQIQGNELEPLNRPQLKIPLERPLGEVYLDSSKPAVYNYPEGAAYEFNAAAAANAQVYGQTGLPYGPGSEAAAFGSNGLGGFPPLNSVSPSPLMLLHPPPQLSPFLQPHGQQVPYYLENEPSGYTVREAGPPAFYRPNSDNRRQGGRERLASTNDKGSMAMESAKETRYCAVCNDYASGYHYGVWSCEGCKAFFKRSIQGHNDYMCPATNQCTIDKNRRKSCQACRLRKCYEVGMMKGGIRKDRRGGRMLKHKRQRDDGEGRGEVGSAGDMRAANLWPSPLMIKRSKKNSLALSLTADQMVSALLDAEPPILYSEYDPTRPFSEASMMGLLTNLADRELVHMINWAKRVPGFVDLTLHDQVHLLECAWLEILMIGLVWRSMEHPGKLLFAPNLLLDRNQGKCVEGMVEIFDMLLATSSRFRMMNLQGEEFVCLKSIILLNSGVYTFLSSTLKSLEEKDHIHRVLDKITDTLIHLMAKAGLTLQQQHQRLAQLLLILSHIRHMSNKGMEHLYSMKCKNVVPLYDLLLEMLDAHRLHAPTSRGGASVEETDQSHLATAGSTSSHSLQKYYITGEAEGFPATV
Peroxisome proliferator-activated receptor gamma (Homo sapiens), sequence (P37231 whole entry, looked up): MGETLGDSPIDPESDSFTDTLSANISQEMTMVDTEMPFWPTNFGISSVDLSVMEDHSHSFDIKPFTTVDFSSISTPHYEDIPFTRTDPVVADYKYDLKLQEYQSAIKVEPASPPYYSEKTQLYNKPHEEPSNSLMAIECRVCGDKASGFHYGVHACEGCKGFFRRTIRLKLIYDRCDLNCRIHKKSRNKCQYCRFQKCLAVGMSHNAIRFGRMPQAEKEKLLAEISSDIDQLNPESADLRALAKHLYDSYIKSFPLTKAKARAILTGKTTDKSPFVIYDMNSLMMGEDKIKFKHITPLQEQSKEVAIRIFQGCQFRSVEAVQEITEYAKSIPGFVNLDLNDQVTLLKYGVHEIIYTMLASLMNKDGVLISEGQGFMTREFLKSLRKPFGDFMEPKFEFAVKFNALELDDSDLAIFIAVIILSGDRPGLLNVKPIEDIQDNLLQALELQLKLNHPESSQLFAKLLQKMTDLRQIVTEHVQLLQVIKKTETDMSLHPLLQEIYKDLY
Nuclear receptor ROR-gamma (Homo sapiens), sequence (P51449 whole entry, looked up): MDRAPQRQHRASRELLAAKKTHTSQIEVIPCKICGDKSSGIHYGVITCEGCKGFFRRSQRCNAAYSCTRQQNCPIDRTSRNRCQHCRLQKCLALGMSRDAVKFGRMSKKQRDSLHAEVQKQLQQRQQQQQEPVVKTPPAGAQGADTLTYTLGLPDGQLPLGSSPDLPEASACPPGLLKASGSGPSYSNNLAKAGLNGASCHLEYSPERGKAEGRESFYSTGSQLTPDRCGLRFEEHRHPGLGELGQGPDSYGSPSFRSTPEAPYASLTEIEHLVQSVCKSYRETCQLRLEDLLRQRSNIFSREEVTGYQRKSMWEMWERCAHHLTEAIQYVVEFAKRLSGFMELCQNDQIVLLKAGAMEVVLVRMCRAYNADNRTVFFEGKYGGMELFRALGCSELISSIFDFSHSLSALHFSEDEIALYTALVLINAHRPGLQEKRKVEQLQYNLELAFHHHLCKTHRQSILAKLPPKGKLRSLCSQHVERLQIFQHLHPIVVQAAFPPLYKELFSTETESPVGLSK

In the case of `ClC(Cl)=C(Cl)C(Cl)=C(Cl)Cl`, the compound was called inactive in assay [1] and in assay [5]. In addition, the Potency result in assay [2], in [3], in [4] and in assay [6] was “inactive” throughout. In assay [7], the activation is -0.54% and -2.12%.
Regarding `COc1ccc(N)cc1`, the result in assay [8], in assay [9], in [1] and in assay [5] was inactive. Besides, the Potency entry in assay [10], in assay [2], in assay [11], in assay [3] and in assay [4] was “inactive” throughout. For the same compound, the activation in assay [12] is -2.17% and -1.84%; in assay [7], 1.03% and 6.89%.
As to `CCCCOCCOP(=O)(OCCOCCCC)OCCOCCCC`, the Potency in assay [13] is above 92 µM. The outcome in [1] was inactive. Also, the Potency entry in assay [2], in assay [4], in assay [14], in assay [15], in assay [16] and in assay [17] was “inactive” in each case. The activation in [12] was -1.25% and 0.739%.
For the compound `C=CC(=C)C`, the result in assay [8], in [9] and in [1] was inactive. Besides, the Potency result in assay [18], in assay [2], in assay [11], in assay [4], in [15] and in [16] was “inactive” in each case.
Turning to `CCC[CH2][Sn]([Cl])([Cl])[Cl]`, the Potency in assay [13] is above 92 µM; in [6] it was 13.3 µM (active). Also, the Potency result in assay [2], in assay [14], in [15], in [16] and in [19] was “inactive” each time. Besides, the activation in assay [7] was 0.348% and 0.965%.
Regarding `CC(Cl)Cl`, the Potency result in assay [10], in assay [2], in assay [11], in [14], in assay [6] and in [17] was “inactive” each time. Moreover, the Potency result in assay [19] was “inactive”. Besides, the outcome in [5] was inactive. In [7], the activation is -0.961%.
Take `O=[N+]([O-])c1cccc2ccccc12`: in [13], the Potency is above 92 µM. In addition, the compound was classed as inactive in assay [8]. For the same compound, the caspase-3 activation in assay [20] is -0.0738%. Further, the Potency result in assay [18], in [11], in [3], in assay [4], in assay [14] and in assay [15] was “inactive” in each case. In addition, the Potency result in [16], in assay [17] and in assay [19] was “inactive” throughout. Moreover, the activation in assay [12] was -1.88% and -1.02%; in [7], 0.626% and 5.73%.

For the origin of these results see PubChem BioAssay (NCATS).
